Sampled rows, rich in hits. Any-hit rate of the full collection: about 0.49%.
LDHA block – LDHA (human) enzyme inhibition | purified LDHA, NADH/diaphorase-resazurin fluorescence; stronger effect = lower value | activity change, % (values are at about 110 or 230 µM) | 480,000 compounds, 0.15% hits; in the data active means activity change below about -30%; inconclusive means mostly about -25% to -30%;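 further: plate controls were DMSO wells for no effect and wells without enzyme for full effect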
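Resorufin fluorescence (ex540/em590), read at 0 and 20 min after diaphorase/resazurin addition, reports the NADH left after a 5 min room-temperature reaction of 2 nM human LDH5 with 0.06 mM NADH and 0.2 mM pyruvate.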
Epigenetic reg – epigenetic control regulation, reporter derepression; murine LDR cells, GFP reporter derepression, 30 h; Potency, µM (titrated, usually from 53.9 µM), for inactives: at the top dose GFP activation, most hits filed as activators; 280,000 compounds, 0.2% hits; further: potency means the concentration at half of the fitted maximal effect; % of control where 0% means no effect; nearly all actives have a fitted effect of over 60% in size
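In this reporter-derepression format, murine cells bearing a silenced integrated CMV-GFP locus incubate with test compound (30 h, 37 C), then are washed and imaged; fluorescent objects of 20–120 um count as induced cells.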
Vif-A3F inh – inhibitors of Vif-A3F interaction. HeLa A3F-eYFP + Vif (tagged APOBEC3F with the HIV-1 protein that degrades it), YFP fluorescence increase. 390,000 compounds, 0.2% hits. Potency, µM (doses to about 46.1 µM), for the others: at the highest dose activity, negative = active. AID 602313; further: potency means the concentration at half of the fitted maximal effect; % of control where 0% means no effect; nearly all actives have a fitted effect of over 65% in size
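HeLa cells stably expressing Vif plus C-terminally eYFP-tagged A3F were seeded, incubated overnight at 37 deg C, dosed with compound, incubated overnight again at 37 deg C. Yellow fluorescence (Ex 488/Em 500-530) reported blocked Vif-mediated A3F-eYFP degradation.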
Apoferritin bind – binds horse apoferritin like a general anesthetic; P02791; 350,000 compounds, 0.074% hits; Potency, µM (top dose mostly 77.5 µM), inactives show at the highest dose activity change, negative = displacement, most hits filed as inhibitors; apoferritin/1-aminoanthracene competitive binding, fluorescence; AID 485281; further: potency means the concentration at half of the fitted maximal effect; on the % scale 0 is the no-effect control and ±100 the full control effect; nearly all actives have a fitted effect of over 20% in size
Target sequence (P02791 2-175 limits assumed): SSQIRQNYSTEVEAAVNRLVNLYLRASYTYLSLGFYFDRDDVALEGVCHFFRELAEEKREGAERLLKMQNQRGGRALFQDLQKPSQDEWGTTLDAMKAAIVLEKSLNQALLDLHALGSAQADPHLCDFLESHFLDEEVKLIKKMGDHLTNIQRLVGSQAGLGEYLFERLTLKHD
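In PBS, apoferritin at 10 uM is loaded with 1-AMA from a 50% saturated solution. After 10 min of compound exposure at ambient temperature, reduced 535 nm fluorescence indicates probe displacement.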
Vif-A3G inh – blocks the Vif interaction with human APOBEC3G; HeLa A3G-eYFP + Vif (tagged APOBEC3G with the HIV-1 protein that degrades it), YFP fluorescence, overnight; 410,000 compounds, 0.076% hits; AID 602310; Potency, µM (highest dose often 46.1 µM), for the others: top-dose activity, negative = active, usual class: inhibitors; Q9HC16; further: potency means the concentration at half of the fitted maximal effect; on the % scale 0 is the no-effect control and ±100 the full control effect; nearly all actives have a fitted effect of over 60% in size
Target sequence (Q9HC16 whole entry, looked up): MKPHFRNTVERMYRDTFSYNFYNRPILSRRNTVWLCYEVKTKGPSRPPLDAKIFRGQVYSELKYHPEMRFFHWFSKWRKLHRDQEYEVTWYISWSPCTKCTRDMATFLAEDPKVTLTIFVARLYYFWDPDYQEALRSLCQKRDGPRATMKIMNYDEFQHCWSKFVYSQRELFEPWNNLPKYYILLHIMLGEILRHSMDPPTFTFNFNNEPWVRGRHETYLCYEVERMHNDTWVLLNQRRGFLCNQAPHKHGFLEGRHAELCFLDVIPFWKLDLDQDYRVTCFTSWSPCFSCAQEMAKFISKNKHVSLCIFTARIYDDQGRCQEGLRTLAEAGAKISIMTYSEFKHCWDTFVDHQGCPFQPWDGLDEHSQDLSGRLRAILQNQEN
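HeLa cells stably expressing Vif and C-terminally eYFP-tagged A3G, seeded overnight at 37 deg C, then exposed to compound by pintool overnight at 37 deg C. Rise in yellow fluorescence (Ex 488/Em 500-530, Acumen) marks blocked Vif-driven A3G degradation.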
The depositor's hits bear a star; ? = inconclusive; nt = not tested or not shown; ! = not active in a repeat; [ ] = remark or other dose. Unless noted, the call rests on the fitted dose curve; in most records, active means well fitted curve in the direction sought with a large enough effect; inconclusive means small, poorly fitted or top-dose-only effect, or another doubt; inactive means no such curve, though single readings can be large; an effect the other way counts as inactive or inconclusive.

SMILES	LDHA block	Epigenetic reg	Vif-A3F inh	Apoferritin bind	Vif-A3G inh
CCc1ccc(CNC(=O)CN2C(=O)c3cccnc3Oc3ccc(Cl)cc32)cc1	-33*	-1%	?	?	-18%
CN1CCN(C(=O)Cn2nc(-c3cccc([N+](=O)[O-])c3)c3ccccc3c2=O)CC1	20	nt	nt	nt	nt
Cc1cc(C)c2nccc(/C=C/c3ccc(N(C)C)cc3)c2c1	nt	nt	nt	nt	10µM*
CN(CCOc1ccccc1)CC(=O)Nc1cccc(C#N)c1	3	nt	?	-11%	-2%
CCN1CCN(C(c2cccs2)C(C)NS(=O)(=O)c2ccc(F)cc2)CC1 (configuration not stated)	-4	0%	1%	4%	1%
Clc1ccc(/C=N/NC2=Nc3cccc4cccc2c34)cc1	-3	?	13µM*	-10%	?
CS(=O)(=O)Nc1ccc(-c2cccc3nccn23)cc1	-7	nt	nt	nt	-3%
CCc1c(C)nc(SCC(=O)c2cccs2)c(C#N)c1C	-9	9%	?	-19%	13µM*
CCCCOc1ccc(NC(=O)C(=O)NCCCn2ccnc2)cc1	-4	0%	7%	?	-3%
CCCN1C=CC(=C/C=C(\C#N)C(=O)OCC)C=C1	nt	?	nt	-13%	nt
Fc1ccc(C2=NN(c3ccccc3)C(c3ccco3)C2)cc1 (configuration not stated)	-2	-1%	-2%	319%	-5%
CCOc1ccc(S(=O)(=O)Nc2nc3ccccc3nc2NC2CCCCC2)cc1	10	nt	nt	nt	nt
COc1ccc(/C=C/C(=O)O)cc1S(=O)(=O)NCc1ccco1	-4	1%	-16%	1%	-8%
COc1ccccc1N=C1NC(=O)/C(=C/c2ccc(N(C)C)cc2)S1	-10	nt	8.9µM*	-11%	4µM*
Cc1ccc2oc(-c3ccc(NC(=O)CC(C)C)cc3)nc2c1	-1	-2%	-1%	-11%	3%
O=C(CNC(=O)c1ccccc1F)NCCOc1cccc(Cl)c1Cl	-8	-1%	-1%	?	-3%
CCCOc1ccc2cc(C(=O)NCc3ccccc3)c(=O)oc2c1	-1	nt	32µM*	16%	-229%
C=C1C2(C(=O)Nc3nccs3)CCC(C2)C1(C)C (configuration not stated)	-5	-6%	5%	7.9µM*	0%
COc1ccc(NC(=O)CSc2nc(-c3cccs3)cc(C(F)(F)F)c2C#N)cc1	1	?	?	-1%	-9%
CCSc1ncc(Cl)c(C(=O)Nc2ccccc2C(F)(F)F)n1	0	nt	nt	nt	nt
COC(=O)C1C2CC3c4[nH]c5cc(OC)ccc5c4CCN3CC2CC(OC(=O)CC(C)=O)C1OC (configuration not stated)	30	nt	25µM*	nt	?
Cc1cc(NC(=O)CSc2nc3c(C)cccc3cc2C#N)no1	-3	nt	11µM*	2%	?
Brc1ccc2nc(C3CCCCC3)c(Cc3ccccc3)n2c1	-3	nt	nt	nt	-10%
CC(C)(C)OC(=O)Nc1ccc(C(=O)NCC(c2ccco2)N2CCCC2)cc1 (configuration not stated)	-5	nt	nt	nt	nt
CC1=C(n2nnc3ccccc32)C(c2ccccc2)C(C#N)=C(N)O1 (configuration not stated)	6	3%	25µM*	-11%	-17%
SMILES	LDHA block	Epigenetic reg	Vif-A3F inh	Apoferritin bind	Vif-A3G inh
CC(C)N(C(=O)CO/N=C/c1cccc([N+](=O)[O-])c1)C(C)C	0	7%	-17%	45µM*	-6%
COC(=O)C1=C(C(=O)OC)[C@@H]2N(Cc3ccccc3)c3ccccc3[C@@]23C[C@@H](C(=O)OC)N(C(=O)CC(C)C)C3=N1	0	-2%	3%	3%	-7%
Cc1cc(C)c2nc(Nc3nc(C(C)C)cc(=O)[nH]3)nc(C)c2c1	-32*	nt	nt	nt	nt
COc1ccc(NCc2cc3cc4c(cc3n(CC(=O)Nc3cc(C)ccc3C)c2=O)OCCO4)cc1	5	11%	13µM*	-7%	?
CN(C)c1ccc(C(=O)/C=C/c2ccc(Br)cc2)cc1	1	0%	-3%	-8%	-2%
CC(C)c1cc(=O)oc2c3c4c(cc12)CCCN4CCC3	-6	15%	?	995%	?
CCCCn1c(N)c(N(CC(C)C)C(=O)Cc2ccc(S(=O)(=O)N3CCOCC3)s2)c(=O)[nH]c1=O	-3	nt	25µM*	nt	?
CCN(CC)CCNC(=O)c1ccc(NC(=O)C2CCN(S(=O)(=O)c3ccc4c(c3)OCCO4)CC2)cc1	-13	nt	?	nt	0%
CCC(C(=O)NCCc1cc(OC)ccc1OC)n1nc(C)c2sc3ccccc3c2c1=O (configuration not stated)	-8	13µM*	-6%	-2%	-9%
CCOC(=O)N1CCN(C(=O)C[C@@H]2C[C@@]3(C(=O)OCC)CCCC=C3N(Cc3ccco3)C2=O)CC1	2	nt	nt	nt	nt
CCCCn1c(N)c(N(CCC(C)C)C(=O)Cc2ccc(S(=O)(=O)N3CCOCC3)s2)c(=O)[nH]c1=O	-1	nt	4%	nt	0%
COc1ccc(CNC(=O)c2ccc(Cn3nc(C)c([N+](=O)[O-])c3C)o2)cc1	-13	4.5µM*	7%	-18%	-9%
CC(=O)Oc1ccc(N2C(=O)c3cccc4c([N+](=O)[O-])ccc(c34)C2=O)cc1	1	nt	22µM*	-15%	?
CCCN(CCC)c1ccc(/C=C/c2ccnc3ccccc23)cc1	nt	nt	nt	nt	11µM*
COc1ccc(OC)c(C(c2nnnn2C2CCCC2)N2CCc3ccccc3C2)c1 (configuration not stated)	-4	-1%	3%	5%	-4%
O=C(Cn1nnc2ccccc21)c1cccc([N+](=O)[O-])c1	-8	-1%	0%	7%	-1%
COc1ccccc1C1CC(c2ccccc2)=NN1S(=O)(=O)c1ccccc1 (configuration not stated)	-1	2%	2%	21%	-5%
Cc1ccc2nc(/C(C#N)=C/c3ccc(-c4ccc(Cl)cc4)o3)[nH]c2c1	-11	nt	nt	nt	nt
COc1ccc2c(Cl)c(C(=O)N/N=C/c3ccc4c(c3)OCO4)sc2c1	-6	7%	?	-9%	-27%
CCN(CC(=O)NCc1ccc(F)cc1)C(=O)/C=C/c1ccc(OC)c(S(=O)(=O)NC(C)C)c1	-2	nt	-2%	-11%	2.8µM*
Cc1cc(C)cc(OC(=O)c2cc(-c3ccc(Cl)cc3)on2)c1	-3	0%	5%	2%	2%
COc1cccc(N=C2NC(=O)/C(=C/c3cc([N+](=O)[O-])ccc3O)S2)c1	-13	nt	25µM*	1%	?
O=C(CNS(=O)(=O)c1ccc(Br)cc1Cl)OCC(=O)N1CCCC1=O	2	nt	-1%	nt	-17%
COc1ccc(NC(=S)Nc2ncccc2C)cc1OC	-1	-1%	15%	-12%	-5%
CC1CCCCN1C(=O)Nc1cccc(Cl)c1 (configuration not stated)	-11	-1%	6%	22µM*	-7%
Cc1cc(NC(=O)CSc2nc3c(C)ccc(C)c3cc2C#N)no1	1	nt	?	-10%	-12%
Cc1oc2cc(OC(=O)c3ccc4c(c3)OCO4)ccc2c(=O)c1-c1ccccc1	-30*	nt	nt	nt	nt
